# PAX8 reporter: inhibitors of PAX8-driven TPO luciferase reporter, primary screen, RMG-I cells, single concentration | inhibition, % at 12.6 µM | SteadyGlo, 24 h | 1.2% of 360,000 active;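 active = mean replicate inhibition at least 60% with every replicate also reaching 60%; inconclusive = only one of the two criteria is met; inactive = mean below 60% and not all replicates reaching 60%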;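 also: luciferase light reporting Pax8 driven TPO promoter activity; plate controls were median of neutral control wells for no effect and mitoxantrone controls for full effect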
# CFTR F508del cor: F508del CFTR correction, initial screen, CFBE line, single point; 0.36% of 350,000 active; activity (quench increase), % at 7.58 µM; AID 720511, 2013; CFBE cells, YFP halide quenching; stimulated with forskolin plus potentiator P3; % fluorescence drop versus neutral controls;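 active = mean added fluorescence quench of at least 8% versus neutral control, with both replicates also reaching 8%; inconclusive = only one of the mean or replicate conditions met; inactive = mean below 8% and not both replicates reaching 8%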;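 also: cells transiently co-express mutant CFTR-F508del with the halide-sensitive YFP; corrector assay measuring rescue of mutant channel to the surface after 24 h compound exposure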
# Env fusion inh: inhibitors of HIV-1 Env-driven cell-cell fusion, primary screen, HeLa-JRFL effector, CEM21 target cells, luciferase; inhibition, % at 12.3 µM; AID 651610, 2012; 1.1% of 360,000 active;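 active = mean replicate inhibition score of at least 50 and every replicate individually at or above 50; inconclusive = only one of the two criteria met; inactive = mean below 50 and not all replicates reaching 50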;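 also: 0% = plate neutral controls and 100% = maraviroc near 300 nM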
# EWS-Fli block: EWS/Fli-driven NR0B1 reporter inhibitors, primary screen, A673 cells, NR0B1 luciferase, luminescence, MLPCN library. viability-normalised. inhibition, % at 12.6 µM. 0.67% of 350,000 active. AID 651661, 2012;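 active = mean inhibition of at least 50% after viability correction, with every replicate also passing that limit; inconclusive = mean reaches 50% but only one of two replicates passes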;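 also: firefly luciferase signal divided by Alamar Blue viability fluorescence both relative to DMSO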
# GSIS activator: GLuc luminescence reporter in INS-1E cells, primary screen for activators of glucose-dependent secretion of insulin; INS-1E GLuc reporter insulin secretion, 2-3 h; 0.61% of 370,000 active; activation, % at 16.6 µM; AID 743287, 2014;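 active = lowest replicate activation of at least 40%, so every replicate reaches that level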;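 also: 0% = median of neutral control wells and 100% = median of IBMX positive control wells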
# PGC1a acetyl inh: inhibitors of PGC1a acetylation signal, primary screen, cell-based, U2OS, AlphaScreen, inhibitor mode | AlphaScreen anti-acetyl-lysine; with virally co-expressed GCN5 acetyltransferase | inhibition, % at 15.6 µM | 0.17% of 350,000 active;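 active = every replicate shows inhibition of at least 40%; inconclusive = mean inhibition at least 40% but some replicate below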;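 also: 0% = neutral control wells and 100% = positive control wells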
# * hit, by the source's call; i = inactive; ? = inconclusive; / = no result shown; [ ] = another dose, or the depositor's remark. Most compounds without a hit are left out; they make up all but 2.7% or so of the library.
SMILES,PAX8 reporter,CFTR F508del cor,Env fusion inh,EWS-Fli block,GSIS activator,PGC1a acetyl inh
COc1ccccc1C#Cc1ccc([C@@H]2[C@H](C#N)N(C(=O)C3CCC3)[C@H]2CO)cc1,7,1,4[16.7 µM],-11,-6,-4
CN(Cc1ccccc1)c1ncnc2[nH]ncc12,-20,-1,/,-1,40*,15
C[C@@H]1CN([C@H](C)CO)S(=O)(=O)c2ccc(C#Cc3ccncc3)cc2O[C@@H]1CN(C)S(=O)(=O)c1ccccc1,/,2,29[16.7 µM],14,-47,-4
CCOC(=O)C1=C(c2ccccc2)NC(=O)NC1c1ccc(O)c(OCC)c1 (stereo unspecified),-6,0,-17,-5,-12,6
CCN(C(=O)CN1CCN(c2ccccc2O)CC1)c1c(N)n(Cc2ccccc2)c(=O)[nH]c1=O,/,/,/,/,/,50*
COc1ccc(NC(=O)Nc2ccc3c(c2)C(=O)N([C@@H](C)CO)C[C@H](C)[C@@H](CN(C)Cc2ccc(C(F)(F)F)cc2)OCCCC[C@@H](C)O3)cc1,69*,-4,26[16.7 µM],9,-25,2
CC(C)NC(=O)N(C)C[C@@H]1Oc2c(NC(=O)Nc3ccc(C(F)(F)F)cc3)cccc2C(=O)N([C@H](C)CO)C[C@@H]1C,37,4,-5[16.7 µM],-20,-6,1
CCCn1c(SCC(=O)Nc2nc3c(s2)CCCC3)nc2c1c(=O)n(C)c(=O)n2C,/,/,40,/,/,/
S=c1[nH]nc(-c2ccccn2)n1/N=C/c1cccc2ccccc12,122*,0,/,3,/,/
O=C(N/N=C/c1ccncc1)c1cccc([N+](=O)[O-])c1,4,-1,-7,17,11,/
CC(=O)Nc1ccc(C2=NNC(=Nc3cccc(S(=O)(=O)N(C)C)c3)SC2)cc1,/,/,/,/,/,-5
CC(C)CC#Cc1ccc2c(c1)O[C@@H](CN(C)S(=O)(=O)c1ccc(F)cc1)[C@@H](C)CN([C@@H](C)CO)S2(=O)=O,95*,1,44[16.7 µM],19,5,-13
C=CCN=C1NN=C(c2ccc3c(c2)OCCO3)CS1,-31,-2,32,58*,10,/
Cc1nn(Cc2ccc(Cl)c(Cl)c2)c(C)c1NC(=O)c1cc(-c2ccc3c(c2)OCO3)on1,/,/,73*,/,-29,-28
Cc1ccc(NC(=O)c2cc(C)nc3ccccc23)cc1,29,-2,-2,-10,-2,-6
O=C(Cc1ccccc1)N1CC[C@@H]2[C@H]1c1cc(-c3cccc(F)c3)ccc1N[C@@H]2CO,68*,0,/,16,5,14
COc1ccc(Cn2nnnc2CN(Cc2cc3ccc(C)cc3[nH]c2=O)C2CCCC2)cc1,/,/,/,/,-27,42*
CC(C)NC(=O)Nc1ccc2c(c1)CC(=O)N([C@@H](C)CO)C[C@H](C)[C@H](CN(C)S(=O)(=O)c1cccs1)O2,-20,-2,57*[16.7 µM],1,4,4
O=C(c1ccc2c3c(cccc13)CC2)C1CCCN(C(=O)c2ccc(=O)[nH]c2)C1 (stereo unspecified),18,-1,21,-5,-5,/
O=C(COC(=O)/C(=C/c1cccs1)c1cccs1)NC(c1ccccc1)c1ccccc1,93*,/,-10,/,-17,/
Cc1ccc(S(=O)(=O)Nc2ccc3c(c2)C(=O)N([C@H](C)CO)C[C@@H](C)[C@H](CN(C)C(=O)Nc2c(C)noc2C)OCCCC[C@@H](C)O3)cc1,0,1,-3[16.7 µM],2,-4,-6
COc1cccc(CNC(=O)C[C@H]2CC[C@H](NC(=O)C3CCOCC3)[C@H](CO)O2)c1,5,0,-18[16.7 µM],-6,13,-1
CC1(C(=O)NS(=O)(=O)c2ccc(Cl)s2)CCN1C(=O)C1(c2ccc(Cl)cc2)CC1 (stereo unspecified),-4,1,-3,4,/,8
C[C@@H]1CCCCO[C@H](CN(C)Cc2ccc3c(c2)OCO3)[C@@H](C)CN([C@@H](C)CO)C(=O)c2cc(NS(=O)(=O)c3ccc(Cl)cc3)ccc2O1,114*,-2,4[16.7 µM],?,-25,-5
C[C@H]1CN([C@@H](C)CO)C(=O)c2cccc(NC(=O)Nc3ccc(F)cc3)c2O[C@H]1CN(C)S(=O)(=O)c1ccc(Cl)cc1,67*,0,/,13,-21,3
SMILES,PAX8 reporter,CFTR F508del cor,Env fusion inh,EWS-Fli block,GSIS activator,PGC1a acetyl inh
C/C(=N\NC1=NCCN1)c1ccc(N)c([N+](=O)[O-])c1,4,0,2,-8,6,/
C[C@@H]1CCCCO[C@@H](CN(C)Cc2ccc3c(c2)OCO3)[C@@H](C)CN([C@H](C)CO)C(=O)c2cc(NC(=O)Nc3ccc(F)cc3)ccc2O1,16,0,4[16.7 µM],-11,-25,8
CCSc1nnc(N2C(=O)C(O)=C(C(=O)c3ccco3)C2c2cccc(OC)c2)s1 (stereo unspecified),-170,9.3*,-2,1,15,-9
CN(C)CC(=O)Nc1ccc2c(c1)[C@H]1C[C@H](CC(=O)N3CCc4ccccc4C3)O[C@@H](CO)[C@H]1O2,2,1,0[16.7 µM],-5,-9,-2
COc1ccc2c3c([nH]c2c1)[C@H](CO)N(C(=O)Nc1ccccc1F)CC31CN(C(C)=O)C1,/,-1,/,-8,3,-4
CC1(C)C(=O)Nc2ccccc2N1C(=O)COC(=O)c1cc(Cl)cc(Cl)c1,13,-7,/,1,-43,10
O=C(O)COc1ccc(/C=C2/SC(=S)N(Cc3ccccc3)C2=O)cc1,-4,0,1,-5,-15,72*
O=C(CC(c1ccccc1)c1ccco1)N1CCOCC1 (stereo unspecified),/,/,/,/,49*,4
CC[C@]12C(=O)N(C)C[C@H]([C@@H]3C(=O)N(Cc4ccccc4)C(=O)[C@@H]31)N2C(=O)c1ccc(C(C)(C)C)cc1,10,1,58*,-16,-12,-16
COc1ccccc1-c1cn(CC[C@H]2CC[C@@H](NC(=O)C3CCC3)[C@@H](CO)O2)nn1,7,0,3[16.7 µM],-5,7,0
Cc1cccn2c(=O)c3cc(C(=O)NCCN4CCOCC4)c(=N)n(CCN4CCOCC4)c3nc12,-13,2,-1,-2,6,/
COc1ccc2[nH]c(C(=O)N/N=C/c3ccc(O)cc3O)cc2c1,85*,12*,-43,15,-31,/
COc1ccc(CSc2nncn2C)cc1F,-9,-3,60*,-13,7,4
COc1cc(/C=N/NC(=O)c2ccc(-n3cccc3)cc2)ccc1O,72*,/,-39,/,-14,/
CC(=O)O[C@H]1C(=O)[C@@]2(C)[C@H]([C@H](OC(=O)c3ccccc3)[C@]3(O)C[C@H](OC(=O)[C@H](O)[C@@H](NC(=O)c4ccccc4)c4ccccc4)C(C)=C1C3(C)C)[C@]1(OC(C)=O)CO[C@@H]1C[C@@H]2O,26,4,-13,65*,-4,/
C[C@@H]1CCCCO[C@@H](CN(C)Cc2ccc(Cl)c(Cl)c2)[C@@H](C)CN([C@@H](C)CO)C(=O)c2cc(NS(=O)(=O)c3ccc(Cl)cc3)ccc2O1,29,0,/,7,3,-2
O=C(CCc1ccc(S(=O)(=O)NCc2ccccc2)cc1)NCc1ccco1,157*,-1,/,-14,4,12
CCOC(=O)C1=C(c2ccccc2)NC(=O)NC1c1ccc(O)c(Cl)c1 (stereo unspecified),70*,3,-21,68*,-1,23
O=C(Nc1ccc2c(c1)[C@H]1C[C@@H](CC(=O)N3CCOCC3)O[C@@H](CO)[C@H]1O2)c1cccnc1,-18,2,-8[16.7 µM],-6,-3,-6
CC=Cc1ccc2n(c1=O)C[C@H]1[C@H](CO)[C@@H](C(=O)N(C)C)[C@@H]2N1CC1CCCC1 (mixture of isomers),/,5,/,17,-3,-1
C[C@@H]1CN([C@H](C)CO)C(=O)Cc2cc(NC(=O)Nc3ccc4c(c3)OCO4)ccc2O[C@@H]1CN(C)S(=O)(=O)c1ccc(Cl)cc1,/,2,-3[16.7 µM],4,-28,9
